Only some compounds are listed: those with a hit (about 7.5% of all), similar ones and a draw of the others.
SMN2 splice enh: increases expression of the SMN2 splice variant. AID 1458. HEK293 SMN2-luciferase splicing reporter, luminescence, 30-36 h. Potency, µM (highest dose often 46.1 µM), for inactives: at the highest dose activity change, positive = activation, usual class: activators. 210,000 compounds, 2.8% hits; also: % of control where 0% means no effect; nearly all actives have a fitted effect of over 55% in size
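HEK293 cells carry an SMN2 minigene-luciferase reporter in which exon 7 inclusion puts luciferase in frame. Cells were seeded at 2000 cells/well, attached for 10-12 hours, then exposed to compounds for 30-36 hours at 37C before ONE-Glo luminescence.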
NPC1 promoter act: NPC1 promoter activation | Huh7 NPC1 promoter luciferase reporter, 24 h | Potency, µM (titrated, usually from 9.22 µM), for inactives: at the highest dose activation, usual class: activators | 320,000 compounds, 2.4% hits | AID 485313; also: % of control where 0% means no effect; nearly all actives have a fitted effect of over 60% in size
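Readout is luciferase luminescence, reflecting NPC1 promoter activation in stably transfected Huh7 cells after 24 h compound exposure at 37 °C in reduced-serum medium with 10% FBS.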
Rab9 promoter act: activators of Rab9 promoter. Huh7 Rab9 promoter-luciferase reporter, luminescence, 24 h. Potency, µM (series often up to 9.22 µM), inactives show at the top dose activation, negative = inhibition, usual class: activators. 320,000 compounds, 2.8% hits. AID 485297; also: % of control where 0% means no effect; nearly all actives have a fitted effect of over 60% in size
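Huh7 cells stably carrying a Rab9 promoter-luciferase reporter, 1500 cells per well in OP-MEM I with 10% FBS, treated with compound 24 hours at 37C. Luciferase activity read by luminescence after 10 minutes with Amplite reagent.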
FLuc counter: firefly luciferase modulation, counter-screen for miR-21 project; Potency, µM (series often up to 57.5 µM), without a hit: top-dose activity change, negative = inhibition, usual class: inhibitors; P08659; 360,000 compounds, 6.9% hits; purified FLuc, Km substrates, luminescence inhibition;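 also: plate controls were vehicle for no effect and reference inhibitor for full effect; nearly all actives have a fitted effect of over 55% in size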
Target sequence (P08659 whole entry, looked up): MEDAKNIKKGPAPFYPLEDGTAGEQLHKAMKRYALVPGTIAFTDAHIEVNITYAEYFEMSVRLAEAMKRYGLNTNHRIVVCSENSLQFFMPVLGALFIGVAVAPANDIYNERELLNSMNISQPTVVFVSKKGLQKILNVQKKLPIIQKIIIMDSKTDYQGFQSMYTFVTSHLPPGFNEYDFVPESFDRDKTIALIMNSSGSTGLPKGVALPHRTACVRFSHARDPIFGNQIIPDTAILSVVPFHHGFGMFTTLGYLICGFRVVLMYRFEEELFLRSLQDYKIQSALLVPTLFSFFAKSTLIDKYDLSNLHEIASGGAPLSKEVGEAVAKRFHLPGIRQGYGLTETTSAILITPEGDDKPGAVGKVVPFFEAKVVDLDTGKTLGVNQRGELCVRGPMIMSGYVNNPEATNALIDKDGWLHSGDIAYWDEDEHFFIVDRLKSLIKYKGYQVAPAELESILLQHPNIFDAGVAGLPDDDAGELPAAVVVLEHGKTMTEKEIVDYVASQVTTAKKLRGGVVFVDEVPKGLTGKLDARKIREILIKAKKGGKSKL
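Biochemical qHTS of compounds, final roughly 60 µM downward over six points, against 10 nM purified firefly luciferase using Km concentrations of substrates (10 uM D-luciferin, 10 uM ATP) in Tris acetate pH 7.5 buffer; luminescence output.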
ELG1 genotox: induces genotoxicity in HEK293T cells with luciferase-tagged ELG1. 330,000 compounds, 1.3% hits. HEK293T ELG1-luciferase reporter, luminescence, 16 h. Potency, µM (highest dose often 46 µM), inactives show at the top dose activity change, positive = activation, most hits filed as activators; also: % of control where 0% means no effect; nearly all actives have a fitted effect of over 60% in size
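Quantitative HTS format in 1536-well plates. HEK293T ELG1-luciferase reporter cells receive test compound and are incubated 16 hr at 37 °C, 5% CO2; ONE-Glo added, 30 min room temperature, then luminescence read.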
The depositor's hits bear a star; [ ] = dose if it differs, or a comment. Calls follow the shape of the dose curve; as a rule, active = well fitted curve in the direction sought with a large enough effect; inconclusive = small, poorly fitted or top-dose-only effect, or another doubt; inactive = no such curve, though single readings can be large; an effect the other way counts as inactive or inconclusive. Potency is read from the fitted curve at half-maximal effect.

Screening CC1S/C(=N/N=C/c2cccs2)NC1=O (stereo not given) returned NPC1 promoter act 0.2%, Rab9 promoter act 2.3%, FLuc counter inconclusive and ELG1 genotox 14.4%.
Screening Cc1oc2cc3oc(=O)c(CCC(=O)NCCc4ccccc4F)c(C)c3cc2c1C returned SMN2 splice enh inconclusive and FLuc counter -3.2%.
Cc1cc(O)ccc1Nc1nc2ccccc2nc1Nc1ccc(O)cc1C was read as SMN2 splice enh 3.2%, NPC1 promoter act 7.0%, Rab9 promoter act 5.9%, FLuc counter 16.9µM* and ELG1 genotox 8.0%.
CC(C)(Oc1ccc(-c2cccc3ccccc23)cc1)C(=O)O was read as SMN2 splice enh -0.6%[9.22 µM].
For C[C@H]1C(O)[C@@]23CCC4C5(C=[N+](CCO)C[C@]4(C)CCC5)C2C[C@@H]1C3 (stereo not given in full) the results were SMN2 splice enh 4.4%.
CNC(=S)N(Cc1cc2cc(OC)c(OC)cc2[nH]c1=O)C1CCCC1 was read as NPC1 promoter act -0.2%, Rab9 promoter act -3.9%, FLuc counter -1.3% and ELG1 genotox 2.9%.
`O=C(NCC1CCN(Cc2ccccc2Cl)CC1)c1cc2ccc3cccnc3c2[nH]1` gave FLuc counter -14.0%.
For CC(=O)NCc1cn2c(C)csc2n1 the results were SMN2 splice enh -2.6%, NPC1 promoter act -2.4%, Rab9 promoter act -2.5%, FLuc counter 1.9% and ELG1 genotox -5.1%.
Screening Cc1ccc(/C=N/Nc2ccc(C(=O)O)cc2)s1 returned SMN2 splice enh -98.5%, NPC1 promoter act inconclusive, Rab9 promoter act inconclusive, FLuc counter 0.536µM* and ELG1 genotox inconclusive.
`Cc1ccccc1-c1nc2sc3c(c2c(=O)o1)CCC3` gave SMN2 splice enh 33.0%, NPC1 promoter act -2.5%, Rab9 promoter act 3.6%, FLuc counter 2.39µM* and ELG1 genotox 3.0%.
Screening O=C(Nc1ccc2nc(-c3ccco3)[nH]c2c1)c1cccs1 returned SMN2 splice enh 11.2µM*, NPC1 promoter act inconclusive, Rab9 promoter act 3.16µM*, FLuc counter 2.69µM* and ELG1 genotox 5.4%.
For Nc1c(Br)cc2oc(-c3ccccc3)nc2c1Br the results were SMN2 splice enh 12.6µM*, NPC1 promoter act 2.2%, Rab9 promoter act inconclusive, FLuc counter 2.13µM* and ELG1 genotox inconclusive.
For O=[N+]([O-])c1ccc(NNC(=S)Nc2ccc(F)cc2)cc1 the results were SMN2 splice enh -55.1%, NPC1 promoter act 21.9%, Rab9 promoter act 12.7%, FLuc counter 19µM* and ELG1 genotox 7.2%.
`O=C(COC(=O)c1cccs1)c1ccc2c(c1)OCCO2` gave SMN2 splice enh -9.9%, NPC1 promoter act 1.58µM*, Rab9 promoter act 0.316µM*, FLuc counter 0.0757µM* and ELG1 genotox 10.3µM*.
`COc1cccc(-c2cc3nc4c(c(N5CCC6(CC5)OCCO6)n3n2)CCC4)c1` gave SMN2 splice enh -7.6%, NPC1 promoter act -8.0%, Rab9 promoter act -0.6%, FLuc counter 26.9µM* and ELG1 genotox -7.9%.
Screening CSCC(=O)N1CCc2ccc(NC(=O)c3ccccc3Cl)cc2C1 returned NPC1 promoter act inconclusive, Rab9 promoter act inconclusive, FLuc counter 16.9µM* and ELG1 genotox inconclusive.
For COc1ccc(OC)c(/C=C2/Sc3ccccc3C2=O)c1 the results were NPC1 promoter act 0.9%, Rab9 promoter act 1.1%, FLuc counter 9.53µM* and ELG1 genotox 15.1%.
O=C(Nc1ccc(N2CCCCC2)cc1)c1cccnc1 was read as SMN2 splice enh 22.4µM*, NPC1 promoter act inconclusive, Rab9 promoter act inconclusive, FLuc counter 21.3µM* and ELG1 genotox 9.2µM*.
For Cc1ccc(OCC(=O)Oc2ccc(C)c(C)c2)cc1 the results were NPC1 promoter act 3.7%, Rab9 promoter act 0.7%, FLuc counter inconclusive and ELG1 genotox -5.9%.
`Clc1cccc(N2CCN(c3ncnc4c3nc3n4CCCC3)CC2)c1` gave SMN2 splice enh inconclusive and FLuc counter 19µM*.
COc1cccc(/C=C(\C#N)c2nc3ccccc3c(=O)[nH]2)c1OC was read as SMN2 splice enh -2.3% and FLuc counter -10.3%.
For COc1ccc(NC(=O)c2csc(Cc3ccccc3)n2)cc1 the results were SMN2 splice enh -15.3%, NPC1 promoter act 25.7%, Rab9 promoter act inconclusive, FLuc counter 6.75µM* and ELG1 genotox inconclusive.
For Cc1c(NC(=O)c2ccc(C(C)(C)C)cc2)cccc1[N+](=O)[O-] the results were SMN2 splice enh 15.8µM*, NPC1 promoter act inconclusive, Rab9 promoter act inconclusive, FLuc counter 13.5µM* and ELG1 genotox 10.1%.
CCOCCOC(=O)COc1ccc2c(=O)c(Oc3ccc(OC)cc3)coc2c1 was read as NPC1 promoter act -0.8%, Rab9 promoter act -8.9%, FLuc counter -1.6% and ELG1 genotox -3.7%.
For O=C(NNc1nc2ccc(F)cc2s1)c1cccc(F)c1 the results were SMN2 splice enh -21.2%, NPC1 promoter act 9.3%, Rab9 promoter act -15.2%, FLuc counter inconclusive and ELG1 genotox -6.5%.
Screening CC(C)c1ccc(OCC(=O)NNC(=S)NC(=O)c2cccs2)c(Br)c1 returned NPC1 promoter act 1.1%, Rab9 promoter act -2.0%, FLuc counter 0.0% and ELG1 genotox -0.4%.
Screening CCOc1cccc(-c2cc(C(=O)N/N=C/c3ccc(OC)c(CN4CCOCC4)c3)c3ccccc3n2)c1 returned SMN2 splice enh -26.8%, NPC1 promoter act -4.3%, Rab9 promoter act -1.4%, FLuc counter 6.01µM* and ELG1 genotox -8.2%.
For COc1ccc(NC(=O)COCc2cc(-c3ccc4c(c3)OCO4)on2)cc1 the results were FLuc counter -26.5%.
Screening N/C(=N\N=C\c1ccc2c(c1)OCO2)c1nonc1N returned SMN2 splice enh 3.55µM*, NPC1 promoter act 0.398µM*, Rab9 promoter act 0.316µM*, FLuc counter 0.953µM* and ELG1 genotox inconclusive.
COP(=O)(OC)C(Nc1ccc(Cl)cc1)c1ccccc1 (stereo not given) was read as NPC1 promoter act 1.3%, Rab9 promoter act -2.9%, FLuc counter 0.5% and ELG1 genotox -5.1%.
For CC(=O)N1N=C(c2cccc(Cl)c2)OC1c1cccc([N+](=O)[O-])c1 (stereo not given) the results were SMN2 splice enh 1.5%[1.84 µM], NPC1 promoter act -2.3%, Rab9 promoter act 16.0%, FLuc counter 5.7% and ELG1 genotox 6.7%.
For COC(=O)c1ccc2nc(NC(=O)C3CCCCC3)sc2c1 the results were NPC1 promoter act 0.891µM*, Rab9 promoter act 0.316µM*, FLuc counter inconclusive and ELG1 genotox inconclusive.
For COc1cc(Nc2nc(SCC(=O)c3ccc(Br)cc3)nc3ccccc23)cc(OC)c1 the results were FLuc counter -2.2%.
Screening O=C(COc1ccccc1)Nc1nc2cc3c(cc2s1)OCCO3 returned NPC1 promoter act -0.2%, Rab9 promoter act 5.4%, FLuc counter -16.6% and ELG1 genotox inconclusive.
COc1cc2c(cc1OC)C(c1ccc(-c3ccc(Cl)c(Cl)c3)o1)=NCC2 was read as SMN2 splice enh -62.4%, NPC1 promoter act -0.6%, Rab9 promoter act -8.2%, FLuc counter 15.1µM* and ELG1 genotox -16.4%.

Screens (PubChem)
